Results taken from PubChem BioAssay AID1159580 (chemical genetic matrix, 2015).
Values joined by “and” are separate entries in the source; they are usually repeats but may differ in a detail not shown here. Identical values can stand only once. Hit rate of the full screen: of about 5,500 compounds, about 2,000 (36%) were called active. Another 18% or so got no clear call; they are omitted. Rule as the data show it: active = normalized growth mostly below about 0.91 (no sharp cut-off); inconclusive = no clear call, values can overlap the other calls; inactive = mostly above about 0.92. The list shows a part of the results.

Experiment: chemical genetic growth profiling, strain panel (AID 1159580);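 also: tested at 20 µM; growth read once vehicle control cultures reached saturation at 30 °C; 1 = growth at the plate median or of vehicle wells; lower values mean less growth of the strain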
Settings: S. cerevisiae deletion strains, growth OD

Measured: normalized growth

NC(=O)c1cccc(N)c1
inactive: locus YAL013W, strain DEP1, active compounds read low 1 and 1.01 | locus YAL021C, strain ccr4, active compounds read low 0.979 | locus YAL026C, strain drs2, active compounds read low 0.97 | locus YAL030W, strain snc1, active compounds read low 0.992 | locus YAL040C, strain CLN3, active compounds read low 1 | locus YBL061C, strain skt5, active compounds read low 0.977 | locus YBR009C, strain hhf1, active compounds read low 0.998 | locus YBR021W, strain FUR4, active compounds read low 0.968 | locus YBR023C, strain chs3, active compounds read low 0.981 | locus YBR171W, strain sec66, active compounds read low 0.962 | locus YBR229C, strain ROT2, active compounds read low 1 | locus YBR231C, strain swc5, active compounds read low 0.967 | locus YBR279W, strain paf1, active compounds read low 0.99 | locus YCL011C, strain gbp2, active compounds read low 0.957 | locus YCL016C, strain dcc1, active compounds read low 0.988 | locus YCL029C, strain bik1, active compounds read low 1 | locus YCL061C, strain MRC1 (second series), active compounds read low 1 | locus YCL069W, strain vba3, active compounds read low 0.962 | locus YCR088W, strain abp1, active compounds read low 0.972 | locus YDL005C, strain med2, active compounds read low 0.969 | locus YDL035C, strain GPR1, active compounds read low 1 | locus YDL040C, strain nat1, active compounds read low 0.988 | locus YDL074C, strain BRE1, active compounds read low 1.01 | locus YDL101C, strain DUN1, active compounds read low 1.01 | locus YDL134C, strain PPH21, active compounds read low 0.999 | locus YDL185W, strain tfp1, active compounds read low 1.01 | locus YDL192W, strain arf1, active compounds read low 0.999 | locus YDR001C, strain nth1, active compounds read low 0.979 | locus YDR069C, strain doa4, active compounds read low 0.966 | locus YDR101C, strain arx1, active compounds read low 0.987 | locus YDR137W, strain rgp1, active compounds read low 0.976 | locus YDR150W, strain NUM1, active compounds read low 1.01 | locus YDR159W, strain sac3, active compounds read low 0.965 | locus YDR162C, strain NBP2, active compounds read low 1 | locus YDR195W, strain ref2 0.958 | locus YDR297W, strain sur2, active compounds read low 0.98 | locus YDR318W, strain mcm21, active compounds read low 0.985 | locus YDR334W, strain swr1, active compounds read low 0.96 | locus YDR335W, strain msn5, active compounds read low 0.97 | locus YDR363W, strain ESC2, active compounds read low 1 | locus YDR388W, active compounds read low 0.993 | locus YDR392W, strain spt3, active compounds read low 0.965 | locus YDR502C, strain sam2, active compounds read low 1.01 | locus YEL003W, strain gim4, active compounds read low 0.979 | locus YEL037C, strain rad23, active compounds read low 0.969 | locus YEL061C, strain CIN8 (second series), active compounds read low 0.954 | locus YEL061C, strain CIN8, active compounds read low 1.01 | locus YER002W, strain NOP16, active compounds read low 1.02 | locus YER015W, strain faa2, active compounds read low 0.983 | locus YER016W, strain bim1, active compounds read low 0.977 | locus YER110C, active compounds read low 0.996 | locus YER111C, strain swi4, active compounds read low 0.966 | locus YER155C, strain BEM2 (second series), active compounds read low 0.965 | locus YER155C, strain BEM2, active compounds read low 0.99 | locus YER167W, strain BCK2, active compounds read low 1 | locus YFR010W, strain ubp6, active compounds read low 0.968 | locus YGL078C, strain dbp3, active compounds read low 1 | locus YGL086W, strain mad1, active compounds read low 0.988 | locus YGL167C, strain pmr1, active compounds read low 0.981 | locus YGL173C, strain kem1, active compounds read low 0.984 | locus YGL227W, strain vid30, active compounds read low 0.966 | locus YGL240W, strain doc1, active compounds read low 0.969 | locus YGL248W, strain PDE1, active compounds read low 1 | locus YGL253W, strain hxk2, active compounds read low 0.963 | locus YGR078C, strain PAC10, active compounds read low 1 and 1.05 | locus YGR135W, strain pre9, active compounds read low 0.986 | locus YGR229C, strain SMI1, active compounds read low 1.01 | locus YGR252W, strain gcn5, active compounds read low 0.978 | locus YHR013C, strain ard1, active compounds read low 0.972 | locus YHR027C, strain rpn1, active compounds read low 0.974 | locus YHR030C, strain SLT2, active compounds read low 1.01 | locus YHR079C, strain IRE1 (second series), active compounds read low 0.994 | locus YHR094C, strain hxt1, active compounds read low 0.998 | locus YHR129C, strain ARP1, active compounds read low 1 | locus YHR142W, strain chs7, active compounds read low 0.968 | locus YHR200W, strain rpn10, active compounds read low 0.993 | locus YIL066C, strain RNR3, active compounds read low 1 | locus YIL073C, strain SPO22, active compounds read low 1.02 | locus YIL125W, strain kgd1, active compounds read low 0.996 | locus YIR030C, strain dcg1, active compounds read low 0.996 | locus YJL092W, strain hpr5, active compounds read low 0.954 | locus YJL095W, strain BCK1 (second series), active compounds read low 0.979 | locus YJL095W, strain BCK1, active compounds read low 1 | locus YJL115W, strain asf1, active compounds read low 0.966 | locus YJL129C, strain trk1, active compounds read low 0.965 | locus YJL134W, strain LCB3, active compounds read low 1 | locus YJL154C, strain vps35, active compounds read low 0.979 | locus YJL164C, strain tpk1, active compounds read low 1 | locus YJL166W, strain qcr8, active compounds read low 1.01 | locus YJL168C, strain set2, active compounds read low 0.99 | locus YJL187C, strain SWE1 (second series), active compounds read low 1.01 | locus YJL187C, strain SWE1, active compounds read low 0.968
